The list is not random: actives were taken first. Their share in the collection is about 7.1%.
ATXN2 expr inh: ATXN2 expression inhibition; HEK-293 ATXN2-luciferase reporter, luminescence, 24 h; Potency, µM (titrated, usually from 57 µM), usual class: inhibitors; AID 1745845; actives 0.72% (n = 360,000); note: nearly all actives have a fitted effect of over 55% in size
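ATXN2-luciferase reporter cells (luciferase flanked by upstream and downstream ATXN2 gene portions) were treated 24 h at 37 °C with compounds at up to 57 uM. SteadyGlo luminescence gave expression; GF-AFC fluorescence gave viability.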
PINK1 expr mod: PINK1 expression modulation; Potency, µM (doses to about 76.6 µM), actives largely listed as activators; PINK1 immunofluorescence, high-content cytometry, 24 h; AID 624263; actives 0.2% (n = 410,000); active = well fitted activation curve with a large enough effect; inconclusive = small, poorly fitted or top-dose-only effect; cell line not stated here; note: nearly all actives have a fitted effect of over 65% in size
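A stable cell line was treated with compounds at 5 concentrations for 24 hours, with CCCP as control. PINK1 levels and mitochondrial localization were measured by immunofluorescence with mitochondrial, cell and nuclear markers after fixation, read by laser-scanning cytometry.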
IL-1B inflam inh: blocks inflammasome-driven IL-1 beta release. THP-1 LPS/ATP IL-1B secretion, AlphaLISA, 16 h; stronger effect = lower value. activity change, % at 57.5 µM. actives 4.7% (n = 360,000); in the data active = activity change below about -50%; inconclusive = mostly about -30% to -49%
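THP-1 cells pretreated 1 hr with compounds (up to 57.5 uM final), then stimulated with LPS (250 ng/mL final) plus ATP (1.25 mM final); secreted IL-1B measured by AlphaLISA after 16 hr, decreased signal indicating inhibition.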
MCF10A rereplic: induces DNA re-replication in MCF 10a normal breast cells. MCF 10A DNA re-replication, Hoechst nuclear intensity, 48 h. Potency, µM (highest dose often 46.1 µM), usual class: activators. actives 2.9% (n = 350,000); note: nearly all actives have a fitted effect of over 50% in size
ATXN viability: viability counter-screen for ATXN expression inhibitors | Potency, µM (doses to about 56.7 µM), most hits filed as cytotoxic | actives 0.49% (n = 400,000) | AID 651635 | S2 cells (HEK-293 line with an ATXN2-luciferase reporter) viability, CellTiter-Fluor protease fluorescence, 24 h; note: nearly all actives have a fitted effect of over 40% in size
SW480 rerep: DNA re-replication induction in SW480 cells. SW480 DNA re-replication, Hoechst DNA content imaging, 48 h. Potency, µM (doses to about 46.1 µM), hits mostly activators. actives 1.8% (n = 340,000); note: nearly all actives have a fitted effect of over 55% in size
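250 cells/well; 23 nL cpd via pin tool; 48 hr, 37 C, 5% CO2; Hoechst 40 min; imager read of total nuclear intensity, ex 405/em 500-530 nm.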
Each line names hits and unclear results; the compound was inactive in the other large screens. Unless noted, calls come from the whole dose curve; as a rule, active = well fitted curve in the direction sought with a large enough effect; inconclusive = small, poorly fitted or top-dose-only effect, or another doubt; inactive = no such curve, though single readings can be large; an effect the other way counts as inactive or inconclusive.

OCc1ccccc1O	none (no result: PINK1 expr mod, IL-1B inflam inh)
COc1ccc(C(=O)c2ccc(Cl)c([N+](=O)[O-])c2)cc1	IL-1B inflam inh -101, MCF10A rereplic 3.7µM, ATXN viability inconclusive, SW480 rerep 0.82µM
Cc1cccc(C(=O)c2cnc3ccccc3c2-c2ccccc2)c1	MCF10A rereplic 23µM
CN(C)C(=O)CSc1nc(-c2ccccc2)nc2c1CCCC2	ATXN2 expr inh inconclusive, IL-1B inflam inh -69.7, SW480 rerep inconclusive
Cc1ccc(S(=O)(=O)Nc2cccc(C(=O)NC3CCN(Cc4ccccc4)CC3)c2)cc1F	IL-1B inflam inh -66, MCF10A rereplic inconclusive, SW480 rerep inconclusive
COc1c(C)cccc1C(=O)Nc1cccc2ccc(C)nc12	none (no result: IL-1B inflam inh, MCF10A rereplic, SW480 rerep)
CCOc1ccccc1NC(=O)/C=C/C(N)=O	ATXN2 expr inh inconclusive, IL-1B inflam inh -103 (no result: PINK1 expr mod, ATXN viability)
CCCC1=Nc2cc(C(=O)N3CCCC3)ccc2Sc2ccc(C)cc21	MCF10A rereplic inconclusive, SW480 rerep inconclusive
CCOC(=O)C1(Cc2ccccc2C(F)(F)F)CCN(C(C)CCn2cccn2)CC1 (centres undefined)	ATXN2 expr inh inconclusive, IL-1B inflam inh -79
CCOc1ccccc1Oc1cn[nH]c1-c1ccc(O)cc1O	none
COc1cc(NC(=O)c2c(-c3ccc(C)cc3)nnc3ccccc23)cc(OC)c1OC	none (no result: ATXN2 expr inh, IL-1B inflam inh, MCF10A rereplic, ATXN viability, SW480 rerep)
CC(NCC(O)COc1ccc(Br)cc1)c1ccccc1 (centres undefined)	ATXN2 expr inh inconclusive, IL-1B inflam inh inconclusive
COc1ccccc1N1CCN(CC(O)c2c(C)[nH]c3ccccc23)CC1 (centres undefined)	MCF10A rereplic 18µM, SW480 rerep inconclusive
CCCn1c(-c2ccccc2)cc(SC)c(C#N)c1=O	SW480 rerep 5.8µM
O=C(CN1Cc2ccccc2OC(c2ccsc2)C1)N1CCN(Cc2ccc3c(c2)OCO3)CC1 (centres undefined)	none (no result: ATXN2 expr inh, IL-1B inflam inh, MCF10A rereplic, SW480 rerep)
CCOC(=O)C1=C(COC(=O)CCOc2ccc(C)cc2)NC(=O)NC1C (centres undefined)	ATXN2 expr inh inconclusive, IL-1B inflam inh inconclusive, MCF10A rereplic 18.4µM, ATXN viability inconclusive, SW480 rerep inconclusive
COc1ccc(NC(=O)c2nc(S(=O)(=O)Cc3cccc(C)c3)ncc2Cl)c(OC)c1	MCF10A rereplic inconclusive (no result: ATXN2 expr inh)
CCN1/C(=C/c2sc(-c3ccccc3C)c[n+]2C)Sc2ccccc21	ATXN2 expr inh inconclusive, PINK1 expr mod inconclusive, IL-1B inflam inh -99.0, MCF10A rereplic 20.6µM, SW480 rerep inconclusive (no result: ATXN viability)
COc1ccc(C2C3=C(Nc4ncnn42)c2ccccc2CCC3)cc1 (centres undefined)	MCF10A rereplic inconclusive
CNc1cc([N+](=O)[O-])ccc1N/C=C/C(=O)c1ccc2c(c1)OCO2	PINK1 expr mod 14.1µM, ATXN viability inconclusive, SW480 rerep inconclusive
CC(C)(C)c1ccc(OCCCCCCN2CCNCC2)cc1	ATXN2 expr inh inconclusive, IL-1B inflam inh -80, ATXN viability inconclusive, SW480 rerep inconclusive
Cc1ccc(OCC(=O)c2ccc(Cl)s2)c([N+](=O)[O-])n1	IL-1B inflam inh -72.5, MCF10A rereplic inconclusive, SW480 rerep inconclusive
COc1ccc(CN2CCOc3ccc(CN4CCC(O)(c5cccnc5)CC4)cc3C2)c(C)c1C	none (no result: ATXN2 expr inh, IL-1B inflam inh, MCF10A rereplic, SW480 rerep)
Cc1ccc(NC(=O)Nc2nnc(-c3ccccc3)o2)cc1	none
COc1cc(-c2noc(-c3ccc(NCC4CCCO4)c([N+](=O)[O-])c3)n2)cc(OC)c1OC (centres undefined)	none (no result: IL-1B inflam inh, MCF10A rereplic, SW480 rerep)
Cc1ccc(-n2c(N)c(C(=O)Nc3ccccc3F)sc2=S)cc1C	IL-1B inflam inh -54
N#CC1=C(N)C2=CCCC[C@H]2[C@H](c2cccc(F)c2)C1(C#N)C#N	IL-1B inflam inh -94, MCF10A rereplic 21µM
COc1ccc(CC(NC(C)=O)C(=O)NC2CCN(c3nc(C)cc(C)c3C#N)CC2)cc1OC (centres undefined)	MCF10A rereplic 0.58µM
Cc1n[nH]c(C)c1CCc1nc2c3ccccc3nc(SCC(=O)Nc3ccccc3F)n2n1	MCF10A rereplic inconclusive
CCN(CC(=O)Nc1c(F)cccc1F)C(=O)CCCc1nc2ccccc2c(=O)[nH]1	none
Cc1cc(C)nc(S/C=C/C(=O)c2ccccc2F)n1	IL-1B inflam inh inconclusive, MCF10A rereplic 2.59µM
CNC(=O)C1(C)Cc2c(-c3ccc(NC(C)=O)cc3)ccnc2O1 (centres undefined)	none (no result: MCF10A rereplic, SW480 rerep)
CCCOc1ccc(C(=O)C(c2ccccc2)N2CCOCC2)cc1 (centres undefined)	none
CC(=O)NC(C)c1cc(Cl)c2ccccc2c1O (centres undefined)	none (no result: IL-1B inflam inh)
COc1ccc(C(C)=O)cc1CSCCC(=O)O	none
CC1=C(c2ccc(C)cc2)S(=O)(=O)N(Cc2ccc(C(=O)Nc3ccc(F)cc3C)cc2)C1=O	none (no result: IL-1B inflam inh, MCF10A rereplic, SW480 rerep)

Source: PubChem BioAssay
